Experimental data published in PubChem BioAssay (Tox21).
Values without a mark were called inactive. Inconclusive results are not listed. A call without a number means that no potency is given here. Active and inactive are the calls of the source. Calls follow the shape of the dose curve; as a rule, active = well fitted curve in the direction sought with a large enough effect in the repeat runs; inconclusive = weak or mixed curves; inactive = no such curve, though single readings can be large; an effect the other way counts as inactive or inconclusive.

Legend:
[1] = qHTS RealTime-Glo MT Cell Viability Assay in HEK293 cells - 16 hour (AID 1224872); also: nearly all actives have a fitted effect of over 50% in size; also: potency is read from the fitted curve at half-maximal effect; as to activity change, negative = cytotoxicity: top concentration of the series differs between compounds
In short: (§1)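 HEK293 cells seeded with NanoLuc/prosubstrate reagent, rested 5 h at 37 C, then dosed and kept at 37 C up to 40 h. Nonlytic real-time luminescence from viable cells read at 0, 8, 16, 24, 32 and 40 h.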

[2] = qHTS RealTime-Glo MT Cell Viability Assay in HepG2 cells - 8 hour (AID 1224873); also: nearly all actives have a fitted effect of over 55% in size; also: potency is read from the fitted curve at half-maximal effect
In short: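 HepG2 cells mixed with RealTime-Glo MT reagents (NanoLuc plus cell-permeant prosubstrate) were seeded at 600 cells/well, incubated 5 h at 37 C/5% CO2, then pinned with compounds in DMSO; nonlytic luminescence tracked viability during 40 h treatment.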

[3] = qHTS RealTime-Glo MT Cell Viability Assay in HEK293 cells - 40 hour (AID 1224874); conditions: RealTime-Glo luminescence; max response: active compounds read low; also: nearly all actives have a fitted effect of over 50% in size; also: potency is read from the fitted curve at half-maximal effect
In short: (§2)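 Cells were seeded together with NanoLuc luciferase and a prosubstrate that viable cells reduce to a luciferase substrate. After a 5 h incubation at 37 C/5% CO2, compounds were added and luminescence was measured repeatedly during 40 h of treatment.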

[4] = A CellTox Green Cytotoxicity Assay to monitor cytotoxicity in HEK293 cells - 24 hour (AID 1224875); also: nearly all actives have a fitted effect of over 45% in size; also: potency is read from the fitted curve at half-maximal effect; as to activity change: series mostly up to about 77 µM
In short: (§3)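 Nonlytic real-time cytotoxicity: HEK293 + CellTox Green reagent plated, 5 h preincubation, pintool compound addition (23 nL in DMSO), 37 C for 40 h, fluorescence measured at successive time points.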

[5] = A CellTox Green Cytotoxicity Assay to monitor cytotoxicity in HepG2 cells - 16 hour (AID 1224876); also: nearly all actives have a fitted effect of over 45% in size; also: potency is read from the fitted curve at half-maximal effect
In short: (§4)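 Read-out is fluorescence of a cyanine dye excluded from live cells that stains DNA of dead HepG2 cells, with signal proportional to cytotoxicity. Plates were read at 0, 8, 16, 24, 32 and 40 h after compound addition.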

[6] = qHTS RealTime-Glo MT Cell Viability Assay in HepG2 cells - 32 hour (AID 1224877); also: nearly all actives have a fitted effect of over 55% in size; also: potency is read from the fitted curve at half-maximal effect
In short: (§5)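 HepG2 cells (600/well) were dispensed with RealTime-Glo reagents, incubated 5 h at 37 °C, then treated with compounds in DMSO for up to 40 h. Nonlytic NanoLuc luminescence reflecting viable cells was read at each stated time point.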

[7] = A CellTox Green Cytotoxicity Assay to monitor cytotoxicity in HepG2 cells - 24 hour (AID 1224878); also: nearly all actives have a fitted effect of over 45% in size; also: potency is read from the fitted curve at half-maximal effect
In short: as §4

[8] = A CellTox Green Cytotoxicity Assay to monitor cytotoxicity in HepG2 cells - 40 hour (AID 1224879); also: nearly all actives have a fitted effect of over 40% in size; also: potency is read from the fitted curve at half-maximal effect
In short: as §4

[9] = A CellTox Green Cytotoxicity Assay to monitor cytotoxicity in HepG2 cells - 0 hour (AID 1224882); also: nearly all actives have a fitted effect of over 35% in size
In short: as §4

[10] = A CellTox Green Cytotoxicity Assay to monitor cytotoxicity in HepG2 cells - 32 hour (AID 1224883); also: nearly all actives have a fitted effect of over 50% in size; also: potency is read from the fitted curve at half-maximal effect
In short: as §4

[11] = A CellTox Green Cytotoxicity Assay to monitor cytotoxicity in HEK293 cells - 8 hour (AID 1224884); also: nearly all actives have a fitted effect of over 35% in size; also: potency is read from the fitted curve at half-maximal effect
In short: as §3

[12] = qHTS RealTime-Glo MT Cell Viability Assay in HepG2 cells - 16 hour (AID 1224885); also: nearly all actives have a fitted effect of over 50% in size; also: potency is read from the fitted curve at half-maximal effect
In short: as §5

[13] = qHTS RealTime-Glo MT Cell Viability Assay in HEK293 cells - 24 hour (AID 1224886); also: nearly all actives have a fitted effect of over 50% in size; also: potency is read from the fitted curve at half-maximal effect; as to activity change, negative = cytotoxicity: top concentration of the series differs between compounds
In short: as §1

[14] = qHTS RealTime-Glo MT Cell Viability Assay in HEK293 cells - 8 hour (AID 1224887); also: nearly all actives have a fitted effect of over 50% in size; also: potency is read from the fitted curve at half-maximal effect; as to activity change, negative = cytotoxicity: top concentration of the series differs between compounds
In short: as §2

[15] = A CellTox Green Cytotoxicity Assay to monitor cytotoxicity in HEK293 cells - 16 hour (AID 1224888); also: nearly all actives have a fitted effect of over 35% in size
In short: as §3

[16] = qHTS RealTime-Glo MT Cell Viability Assay in HepG2 cells - 0 hour (AID 1224889); also: nearly all actives have a fitted effect of over 50% in size
In short: as §5

[17] = A CellTox Green Cytotoxicity Assay to monitor cytotoxicity in HepG2 cells - 8 hour (AID 1224890); also: nearly all actives have a fitted effect of over 45% in size; also: potency is read from the fitted curve at half-maximal effect
In short: as §4

[18] = qHTS assay to identify small molecule antagonists of the estrogen receptor alpha (ER-alpha) signaling pathway using the BG1 cell line in the presence of 0.1 nM 17-beta-estradiol - cell viability counter screen (AID 1259241); also: nearly all actives have a fitted effect of over 40% in size
In short: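 Cells were plated and left 24 hr, compounds in DMSO were pinned in, 17beta-estradiol was added to 0.1 nM final, and after 22 hr CellTiter-Fluor reagent was added for 30 min before fluorescence was read.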

[19] = A CellTox Green Cytotoxicity Assay to monitor cytotoxicity in HEK293 cells - 32 hour (AID 1224881); also: nearly all actives have a fitted effect of over 40% in size; also: potency is read from the fitted curve at half-maximal effect
In short: as §3

[20] = qHTS RealTime-Glo MT Cell Viability Assay in HEK293 cells - 0 hour (AID 1224880)
In short: as §2

CN(C)C(=O)COC(=O)Cc1ccc(OC(=O)c2ccc(N=C(N)N)cc2)cc1
Potency [1]: inactive
Potency [2]: inactive
max response [3]: 5.33%
Potency [4]: inactive
Potency [5]: inactive
Potency [6]: inactive
Potency [7]: inactive
Potency [8]: inactive
Potency [9]: inactive
Potency [10]: inactive
Potency [11]: inactive
Potency [12]: inactive
Potency [13]: inactive
Potency [14]: inactive
Potency [15]: inactive
Potency [16]: inactive
Potency [17]: inactive
Potency [18]: inactive

CC(C)(C)c1ccc(C(O)CCCN2CCC(C(O)(c3ccccc3)c3ccccc3)CC2)cc1 (stereo unspecified)
Potency [1]: 6.74 µM (active)
Potency [2]: 10.7 µM (active)
Potency [3]: 4.77 µM (active)
Potency [4]: 9.52 µM (active)
Potency [5]: 10.7 µM (active)
Potency [6]: 5.35 µM (active)
Potency [7]: 8.49 µM (active)
Potency [8]: 5.35 µM (active)
Potency [19]: 8.49 µM (active)
Potency [9]: inactive
Potency [10]: 5.35 µM (active)
Potency [11]: 21.3 µM (active)
Potency [12]: 7.56 µM (active)
Potency [13]: 5.35 µM (active)
Potency [14]: 8.49 µM (active)
Potency [16]: inactive
Potency [17]: 15.1 µM (active)

C=CCn1c(=O)n(CC=C)c(=O)n(CC=C)c1=O
Potency [1]: inactive
Potency [2]: inactive
max response [3]: -5.88%
Potency [4]: inactive
Potency [5]: inactive
Potency [7]: inactive
Potency [8]: inactive
Potency [19]: inactive
Potency [9]: inactive
Potency [10]: inactive
Potency [11]: inactive
Potency [12]: inactive
Potency [13]: inactive
Potency [14]: inactive
Potency [15]: inactive
Potency [16]: inactive
Potency [17]: inactive

CC(C)(C)C1CCC(=O)CC1
Potency [1]: inactive
Potency [2]: inactive
max response [3]: 0.275%
Potency [4]: inactive
Potency [5]: inactive
Potency [7]: inactive
Potency [8]: inactive
Potency [20]: inactive
Potency [19]: inactive
Potency [9]: inactive
Potency [10]: inactive
Potency [11]: inactive
Potency [12]: inactive
Potency [13]: inactive
Potency [14]: inactive
Potency [15]: inactive
Potency [16]: inactive
Potency [17]: inactive
Potency [18]: inactive

NC[C@H]1O[C@H](O[C@H]2[C@H](O[C@@H]3O[C@H](CO)[C@@H](O)[C@H]3O)C(O)[C@H](N)C[C@@H]2N)[C@H](N)[C@@H](O)[C@@H]1O (stereo partly specified)
activity change, negative = cytotoxicity [1]: 3.13% [at 6.97 µM]
viability change, negative = cytotoxic [2]: 2.91% [at 6.97 µM]
max response [3]: 4.82%
activity change [4]: -9.09% [at 6.97 µM, active compounds read high]
cytotoxicity increase [5]: 11% [at 6.97 µM]
cytotoxicity [7]: 9.58% [at 6.97 µM]
cytotoxicity increase [8]: 9.38% [at 6.97 µM]
activity change, negative = cytotoxicity [20]: 10.7% [at 6.97 µM]
cytotoxicity increase [19]: -11.8% [at 6.97 µM]
cytotoxicity [9]: 11.3% [at 6.97 µM]
cytotoxicity increase [10]: 7.9% [at 6.97 µM]
cytotoxicity increase [11]: -4.48% [at 6.97 µM]
activity change, negative = cytotoxic [12]: 1.38% [at 6.97 µM]
activity change, negative = cytotoxicity [13]: 4.78% [at 6.97 µM]
activity change, negative = cytotoxicity [14]: -3.38% [at 6.97 µM]
activity change [15]: -6.01% [at 6.97 µM, active compounds read high]
activity change, negative = cytotoxicity [16]: 1.18% [at 6.97 µM]
cytotoxicity increase [17]: 12.8% [at 6.97 µM]
activity change, negative = cytotoxicity [18]: 2.08% [at 8.39 µM]

C[C@@H](O)[C@H](N)C(=O)O
activity change, negative = cytotoxicity [1]: -1.06% [at 15.8 µM]
viability change, negative = cytotoxic [2]: 1.46% [at 15.8 µM]
max response [3]: -1.76%
activity change [4]: -4.79% [at 15.8 µM, active compounds read high]
cytotoxicity increase [5]: 6.33% [at 15.8 µM]
activity change, negative = cytotoxic [6]: -3.46% [at 15.8 µM]
cytotoxicity [7]: 5.91% [at 15.8 µM]
cytotoxicity increase [8]: 7.81% [at 15.8 µM]
cytotoxicity increase [19]: -5.17% [at 15.8 µM]
cytotoxicity [9]: 7.45% [at 15.8 µM]
cytotoxicity increase [10]: 4.24% [at 15.8 µM]
cytotoxicity increase [11]: -5.26% [at 15.8 µM]
activity change, negative = cytotoxic [12]: -0.0796% [at 15.8 µM]
activity change, negative = cytotoxicity [13]: 0.683% [at 15.8 µM]
activity change, negative = cytotoxicity [14]: -0.878% [at 15.8 µM]
cytotoxicity increase [17]: 6.73% [at 15.8 µM]
activity change, negative = cytotoxicity [18]: -3.81% [at 19 µM]

CC(C)(c1cc(Br)c(OCC(Br)CBr)c(Br)c1)c1cc(Br)c(OCC(Br)CBr)c(Br)c1 (stereo unspecified)
Potency [1]: inactive
Potency [2]: inactive
max response [3]: -0.358%
Potency [4]: inactive
Potency [5]: inactive
Potency [7]: inactive
Potency [8]: inactive
Potency [20]: inactive
Potency [19]: inactive
Potency [9]: inactive
Potency [10]: inactive
Potency [11]: inactive
Potency [12]: inactive
Potency [13]: inactive
Potency [14]: inactive
Potency [15]: inactive
Potency [16]: inactive
Potency [17]: inactive
Potency [18]: inactive

NC(=S)NC(N)=S
Potency [1]: inactive
Potency [2]: inactive
max response [3]: -1.4%
Potency [4]: inactive
Potency [5]: inactive
Potency [6]: inactive
Potency [7]: inactive
Potency [8]: inactive
Potency [19]: inactive
Potency [9]: inactive
Potency [10]: inactive
Potency [11]: inactive
Potency [12]: inactive
Potency [13]: inactive
Potency [14]: inactive
Potency [15]: inactive
Potency [16]: inactive
Potency [17]: inactive
Potency [18]: inactive

O=C(O)CCN(C1(C(=O)NO)CCCC1)S(=O)(=O)c1ccc(Oc2ccc(F)cc2)cc1
Potency [1]: inactive
Potency [2]: inactive
max response [3]: 9.57%
Potency [4]: inactive
Potency [5]: inactive
Potency [7]: inactive
Potency [8]: inactive
Potency [20]: inactive
Potency [9]: inactive
Potency [10]: inactive
Potency [11]: inactive
Potency [12]: inactive
Potency [13]: inactive
Potency [14]: inactive
Potency [15]: inactive
Potency [16]: inactive
Potency [17]: inactive
Potency [18]: inactive

CCCC(=O)OC(C)(C)Cc1ccccc1
Potency [1]: inactive
Potency [2]: inactive
max response [3]: -22.8%
Potency [4]: inactive
Potency [6]: inactive
Potency [20]: inactive
Potency [19]: inactive
Potency [9]: inactive
Potency [11]: inactive
Potency [12]: inactive
Potency [13]: inactive
Potency [14]: inactive
Potency [15]: inactive
Potency [16]: inactive
Potency [17]: inactive

O=C(Oc1ccccc1)Oc1ccccc1
Potency [1]: inactive
Potency [2]: inactive
max response [3]: -21%
Potency [4]: inactive
Potency [5]: inactive
Potency [6]: 48.8 µM (active)
Potency [7]: inactive
Potency [8]: inactive
Potency [19]: inactive
Potency [9]: inactive
Potency [10]: inactive
Potency [11]: inactive
Potency [14]: inactive
Potency [15]: inactive
Potency [17]: inactive
Potency [18]: inactive

O=C(O)c1cccc(C(F)(F)F)c1
Potency [1]: inactive
Potency [2]: inactive
max response [3]: -0.78%
Potency [4]: inactive
Potency [5]: inactive
Potency [7]: inactive
Potency [8]: inactive
Potency [20]: inactive
Potency [19]: inactive
Potency [9]: inactive
Potency [10]: inactive
Potency [11]: inactive
Potency [12]: inactive
Potency [14]: inactive
Potency [16]: inactive
Potency [17]: inactive
Potency [18]: inactive
